Data published in PubChem BioAssay AID686978 (National Center for Advancing Translational Sciences (NCATS), 2013).
Screen size: about 420,000 compounds; about 64,000 (15%) were called active. About 27% were inconclusive and are not listed. The list is a sample of the results. Unmarked numbers belong to inactive results. Calls follow the shape of the dose curve; as a rule, active = well fitted inhibition curve with a large enough effect; inconclusive = small, poorly fitted or top-dose-only effect; inactive = flat fitted curve, though single readings scatter.

Experiment: qHTS for Inhibitors of human tyrosyl-DNA phosphodiesterase 1 (TDP1): qHTS in cells in absence of CPT; also: nearly all actives have a fitted effect of over 55% in size
Settings: DT40 Tdp1-/- hTDP1 cells, no CPT, ATP luminescence, 48 h; activity change, negative = growth inhibition: at 46.2 µM (top of the series)
Method in brief: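 Growth of hTDP1-complemented DT40 Tdp1-knockout cells is measured by ATP luminescence after at least 48 hr compound exposure at 37 °C, with DMSO substituting for the 20 nM CPT used in the parallel screen.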
% is scaled to controls: 0 for no effect and ±100 for the full control effect; potency is read from the fitted curve at half-maximal effect.

Row | Compound | activity change, negative = growth inhibition [%] | Potency
1 | CC(C(=O)O)c1ccc(C2CCCCC2)c2ccccc12 (centres undefined) | -4.66 | 
2 | Cc1ccc(S(=O)(=O)NC(=O)N2CCCC(C)(C)C2)cc1 | -5.23 | 
3 | CCOC(=O)[C@]12CCCC=C1N(CCC1=CCCCC1)C(=O)[C@H](CC(=O)NCCCOC)C2 |  | 20.6 µM (active)
4 | CCN(CC)CCCN1C(=O)C(=O)/C(=C(/O)c2c(C)nc3ccccn23)C1c1ccc(C)o1 (centres undefined) | -16.8 | 
5 | CCCc1nnc(SCC(=O)N2C(C)CCCC2C)n1CC (centres undefined) | -0.484 | 
6 | O=C(Cc1ccc(Br)cc1)NCCN1CCOCC1 | -2.63 | 
7 | C[C@H](CO)N1C[C@H](C)[C@@H](CN(C)S(=O)(=O)c2ccc(Oc3ccccc3)cc2)OCc2cn(nn2)CCCC1=O | -20.9 | 
8 | O=C1CC(c2ccccc2)C(=O)N2C(=O)CC(c3ccccc3)C(=O)N12 (centres undefined) | -3.36 | 
9 | Cc1ccc(SCC(=O)Nc2nncs2)cc1 | 0.103 | 
10 | CCN1CCN(C(=O)N[C@@H](C(=O)N[C@@H]2C(=O)N3[C@@H]2SC(C)(C)[C@H]3C(=O)O)c2ccccc2)C(=O)C1=O | -0.422 | 
11 | CN(C)CCNC(=O)c1[nH]nc2c1CCc1ccccc1-2 | -11.9 | 
12 | O=C(COc1ccc(Cl)cc1)N1CCN(c2cccc(C(F)(F)F)c2)CC1 |  | 20.6 µM (active)
13 | Cc1cccc(Cn2c(SCCO)nc3c2c(=O)n(C)c(=O)n3C)c1 |  | 14.6 µM (active)
14 | O=C(C1=C[C@H](c2coc3ccccc3c2=O)C[C@H](OCc2ccc(CO)cc2)O1)N1CCOCC1 | -14.3 | 
15 | O=C1CCCc2c1nc(-c1cccc(Cl)c1)n2O | -24.8 | 
16 | Cn1c(SCC(=O)OC2CCCCC2)nnc1-c1ccc(S(=O)(=O)N2CCCC2)cc1 | -9.11 | 
17 | Cc1csc(SCC(=O)Nc2sccc2C#N)n1 | -11.8 | 
18 | CC(OC(=O)c1ccc(NS(=O)(=O)c2ccc3[nH]c(=O)[nH]c3c2)cc1)C(=O)Nc1cccc(Cl)c1Cl (centres undefined) | 3.55 | 
19 | CCOC(=O)C1=C(C)N=c2s/c(=C\C(=O)OC)c(=O)n2C1c1ccc(OC)cc1 (centres undefined) | -18.9 | 
20 | CCCOC(=O)Nc1ccccc1C(N)=O | -26.5 | 
21 | O=C(CNc1ccccc1N1CCCC1=O)Nc1cc(Cl)ccc1-n1cncn1 | -5.65 | 
22 | COc1ccc2c(c1)C(=C(C#N)C#N)C(=O)N2CCc1ccccc1 |  | 14.6 µM (active)
23 | NC1=NN(c2cccc(C(=O)O)c2)C(=O)C1 | 18 | 

Row | Compound | activity change, negative = growth inhibition [%] | Potency
24 | O=C(N[C@@H](Cc1c[nH]c2ccccc12)C(=O)O)OCC1c2ccccc2-c2ccccc21 | -25.3 | 
25 | Cc1ccc(-c2cc(=O)c3ccc(Cl)cc3[nH]2)cc1 | -15.6 | 
26 | CCC(C)Sc1nnc(-c2c[nH]c3ccccc23)n1CCOC (centres undefined) | -25.8 | 
27 | CC(Oc1cccc(Cl)c1)C(=O)NC1CC(C)(C)NC(C)(C)C1 (centres undefined) | -0.549 | 
28 | CCc1nn(CCCC(=O)NC(C)c2ccccc2)c(=O)c2cc3occc3n12 (centres undefined) | 8.18 | 
29 | CCOC(=O)c1ccccc1NC(=O)CCc1c(C)nc2c(c1C)c(=O)n(C)c(=O)n2C | -19.7 | 
30 | Cc1ccc(S(=O)(=O)c2nnn3c2nc(N2CCN(c4ccccc4F)CC2)c2cc(Cl)ccc23)cc1C | 1.48 | 
31 | COC(=O)[C@@H]1CC2=CC(=O)CC[C@]2(C)[C@@]23O[C@@H]2C[C@@]2(C)[C@@H](CC[C@@]24CCC(=O)O4)[C@H]13 | -25.3 | 
32 | Cc1ccc(-n2c(C)nnc2SCC(=O)NC2CC2)cc1 | 0.716 | 
33 | CC(=O)Nc1nc2c(s1)C(=O)NCC(C)(C)C2 | 5.92 | 
34 | O=C1C(=O)N(CCN2CCOCC2)C(c2ccccn2)/C1=C(/O)c1ccc(Cl)cc1 (centres undefined) | -2.58 | 
35 | CC1(C(=O)Nc2cccc3cccnc23)CCN1C(=O)CCC1CCCC1 (centres undefined) |  | 16.4 µM (active)
36 | O=C(NC1(C(F)(F)F)NC(=O)N(Cc2cccnc2)C1=O)c1ccccc1Cl (centres undefined) | -2.04 | 
37 | O=C(COC(=O)c1ncc(Cl)c(Cl)c1Cl)NC1CCS(=O)(=O)C1 (centres undefined) | 0.826 | 
38 | Cc1cccc(N2CCN(C(=O)CCSCc3ccccc3F)CC2)c1C |  | 20.6 µM (active)
39 | CCc1nnc(NC(=O)c2sc3nc(C)cc(COC)c3c2N)s1 | -9.29 | 
40 | CNc1ccc(-c2nc(-c3ccco3)no2)cc1[N+](=O)[O-] | -19.6 | 
41 | N/C(=N\OC(=O)CCn1cccc(C(F)(F)F)c1=O)c1ccc(OC(F)(F)F)cc1 | -14 | 
42 | CCN(CC)c1ccc(NC(=O)CN2CCN(c3ccccn3)CC2)cc1 | 4.15 | 
43 | CCCSc1nc2c(c(=O)n(C)c(=O)n2C)n1Cc1ccc(C)cc1 |  | 16.4 µM (active)
44 | CS(=O)(=O)N(Cc1ccccc1)c1ccc(C(=O)NN=C2CCCCCC2)cc1 | -12 | 
45 | CC(N)C12CC3CC(CC(O)(C3)C1)C2 (centres undefined) | 4.71 | 
46 | COc1cccc(NC(=O)CN(C)C(=O)Cc2ccc(Cl)cc2Cl)c1 | -1.62 | 

Row | Compound | activity change, negative = growth inhibition [%] | Potency
47 | CC1Cc2[nH][nH]c(=O)c2C(C2CC2)O1 (centres undefined) | -1.73 | 
48 | COc1ccccc1N1CCN(C(=O)c2ccc(S(=O)(=O)N3CCCCC3)cc2)CC1 |  | 25.9 µM (active)
49 | Cc1ccc(/C=N/NC(=O)c2sccc2OCc2ccc(F)cc2)cc1 |  | 18.4 µM (active)
50 | CC1Cc2cc(S(=O)(=O)CCC(=O)Nc3ccc(F)c(Cl)c3)ccc2N1C(=O)C1CC1 (centres undefined) |  | 10.3 µM (active)
51 | CC(C)(C)NC(=O)C(=O)NN=C1CCCCCCC1 | 3.33 | 
52 | NC(=O)[C@H]1CC2(CC(c3cccc(NC(=O)[C@H]4CCC(=O)N4)c3)=NO2)CN1C(=O)c1ccccc1C(=O)c1ccccc1 (some centres undefined) | 7.54 | 
53 | COc1cccc(N(CC(=O)NC2CCCC2)C(=O)CCCC(=O)Nc2ccccn2)c1 | -2.2 | 
54 | COc1cccc(C(O)c2nc3ccccc3n2C)c1 (centres undefined) | -9.21 | 
55 | COc1cccc(N(CC(=O)NCCSc2ccccn2)S(C)(=O)=O)c1 | -13.4 | 
56 | COc1cc(NS(=O)(=O)c2ccc(NC(=O)c3ccc([N+](=O)[O-])cc3)cc2)ncn1 | -9.31 | 
57 | Cc1ccccc1S(=O)(=O)NC(=O)C1(C)CCN1C(=O)Cc1ccc(Cl)cc1Cl (centres undefined) | 3.67 | 
58 | CC(=O)Nc1ccc(NC(=O)CCCNC(=O)c2ccc(Cl)cc2)cc1 | -6.67 | 
59 | O=C(CSc1nc(Nc2ccccc2)nc(N2CCOCC2)n1)Nc1cc(Cl)ccc1O |  | 29.1 µM (active)
60 | CCN(CC)c1ccc(/C=N/NC(=O)CNC(=O)c2cccs2)cc1 | -28 | 
61 | Cc1ccc(Cl)cc1N1CCN(C(=O)c2cccn3c(=O)c4cc(Cl)ccc4nc23)CC1 | -1.72 | 
62 | CCOc1cc(/C=N/NC(=O)c2c(C)nc3ccc(Cl)cn23)ccc1O |  | 8.2 µM (active)
63 | Cc1ccc(S(=O)(=O)N(CC(=O)Nc2ccc(Cl)cc2Cl)c2ccccc2C)cc1 |  | 11.6 µM (active)
64 | Cc1ccccc1Nc1nc(N)nc(COC(=O)CCC(=O)c2ccc(F)cc2)n1 | -24 | 
65 | CCC(C)N(c1ccc(/C=C/c2ccnc3ccccc23)cc1)C(C)CC (centres undefined) |  | 4.47 µM (active)
66 | CC(=O)c1c(C)n([O-])c2ccccc2[n+]1=O | 2.08 | 
67 | CC(C)NC(=O)C(=O)N/N=C/c1ccco1 | 10.1 | 
68 | CCOc1ccc(S(=O)(=O)NCCCn2ccnc2)cc1NC(C)=O | -20.8 | 
69 | CNS(=O)(=O)c1ccc(NC(=O)Nc2ccc3c(c2)OCO3)cc1 | -12 | 
